# Laboratory results published in ChEMBL document CHEMBL4513216, “Probing the Open Global Health Chemical Diversity Library for Multistage-Active Starting Points for Next-Generation Antimalarials” (ACS Infect Dis, 2020).
# Hit rate of the full screen: of about 69,000 compounds, about 8,600 (12%) showed an effect of 50% or more. This excerpt belongs to a sample that is enriched for strong results.
# Tested on: Plasmodium berghei
# Test: Screen against P. berghei liver stage (PbLuc), transformed with Luciferase, at 10uM
# Assay type: functional, HepG2
# Conditions: tested at 10 uM
row,SMILES,INHIBITION [%]
1,Cc1cccc(CN2CCOC3(COCCN(CCN(C)C)C3)C2)n1 (stereo not drawn),48.4
2,O=c1cc(CNS(=O)(=O)C2CC2)nc2n1CCCN(CC1CC1)C2,33.1
3,CCc1nnc(CN2CCc3ccc(S(N)(=O)=O)cc32)o1,18
4,CCC(O)CN1CCN(C(=O)c2ccc3c(c2)COC3)CC1 (stereo not drawn),-9.37
5,Cc1cnc2[nH]c(C(F)(F)F)c(CN3CCCC(CO)C3)c2c1 (stereo not drawn),50.8
6,CC(C)n1ccnc1CN1CCCN(C(=O)c2cnn(C)c2)CC1,10.9165
7,CN(C)c1ccc2c(c1)CN(C(=O)c1ccco1)C2c1cnco1 (stereo not drawn),-0.554
8,O=C(NCCc1ccncc1)c1cccc(S(=O)(=O)N[C@@H]2CCNC2)c1,-16.1
9,Cc1noc(C)c1CN1CCO[C@H]2CN(Cc3cncn3C)C[C@H]21,18.5
10,CC(CN(C)C(=O)c1cn(C)nc1-c1ccc(F)cc1F)C(=O)O (stereo not drawn),24.4
11,O=C(NCC1CC1)c1cc2c(s1)CCN2C(=O)c1ccc(F)cc1,4.57
12,O=C(CCNCc1cc(O)c2cc(F)ccc2n1)N1CCCC1,30.4
13,O=c1ccn([C@H]2CCN(Cc3ncc[nH]3)CC[C@@H]2O)c(=O)[nH]1,24.4
14,Cn1ccnc1-c1nccn1C[C@@H]1CCCN2CCCC[C@H]12,12
15,O=C(NCCn1cc(Cl)cn1)C1CCN(C(=O)C2CC2)CC1,2.55
16,Cc1nc2[nH]cnc(NCCCN3CCOCC3)c-2n1,5.03
17,O=C(NCCNc1ncccn1)C1CC(=O)N(CC(F)(F)F)C1 (stereo not drawn),19.5
18,CC(=O)N(C)CC(=O)Nc1cnc(-n2ccnc2C)nc1,95.9
19,O=C1CCc2cc(S(=O)(=O)NC(=O)c3ccc4c(c3)COC4)ccc2N1,62.9
20,Cc1ccc(C2CCCN2S(=O)(=O)N(C)Cc2nccn2C)o1 (stereo not drawn),40.8
21,Fc1cccc(-c2nnn3c2COC(CNCc2ccsc2)C3)c1 (stereo not drawn),52
22,Cn1c(C2CC2)nc2c1CCN(CC(=O)Nc1nncs1)C2,17
23,NC(=O)NCC1CCCCN1Cc1nc(-c2ccco2)no1 (stereo not drawn),-31.1
24,Cc1nc(C2CCCN2CCOCC2CC2)no1 (stereo not drawn),-77.6
25,Cc1ccc2c(n1)N(CCn1cccn1)CCN(C(=O)NC(C)C)C2,-32

row,SMILES,INHIBITION [%]
1,COCCOc1ncccc1CNC(=O)N1CCOCC1,44.3
2,Cc1csc(N2CCN(Cc3cccnc3)CC2C)n1 (stereo not drawn),61.8
3,CC(C)c1nc(CCn2cncn2)n(-c2ccc3c(c2)OCCO3)n1,3.96
4,CCOCC1CN(C(=O)[C@H]2CCCO2)Cc2nnn(CC3CC3)c21 (stereo partly drawn),57.1
5,Cn1cc(NC(=O)N2CCN(Cc3cscn3)CC2)ccc1=O,48.3
6,Cc1cc(C)n(CC2CCCN2C(=O)CCc2ccco2)n1 (stereo not drawn),27.25
7,O=C(Nc1ccc(Cl)cn1)C1CCCN(CCc2ccccn2)C1 (stereo not drawn),48.3
8,COc1ccc2c(ccn2CCC(=O)NCc2ccc(C(=O)O)cc2)c1,7.83
9,COCCNC(=O)N1CC(Cc2ccccc2F)C1,-20.6
10,OCC1CCCN1c1cc(NCc2ccsc2)ncn1 (stereo not drawn),43.2
11,Cc1ccc(NC(=O)NCCc2ccncc2C)c(N(C)C)n1,-0.554
12,N[C@@H]1c2ccccc2C2(CCN(C(=O)c3ccccc3O)CC2)[C@H]1O,-5.395
13,O=C(c1cccc(F)c1)N1CCOC(c2nc(-c3ncccn3)no2)C1 (stereo not drawn),13.1
14,Cc1ccc(Br)cc1C(=O)Nc1cc(C(N)=O)n(C)c1,-20.2
15,CCOC(=O)[C@@H]1[C@@H](c2ccccc2)CN2CCN(C(C)=O)C[C@H]12,51
16,COc1cccc2c1N(CC(=O)Nc1ccc(Cl)cn1)CCC2,33.1
17,CC(C)C[C@@H](CO)n1cc(-c2cnc(-c3ccco3)nc2)nn1,-6.83
18,CN1[C@@H]2CC[C@H]1CN(C(=O)CCc1csc(N)n1)CC2,50.3
19,CC(=O)N[C@@H]1CN(C(=O)c2cc3sccc3[nH]2)C[C@H]1c1ccc(C)o1,-7.94
20,COCc1nc(C2CC2)nn1-c1ccccc1Cl,37.2
21,Cc1ccc(S(=O)(=O)N2CCc3ccc(F)cc32)cc1C(=O)O,-3.2
22,NC(=O)N1CC[C@H](O)[C@@H]1Cc1cccnc1,38.1
23,CS(=O)(=O)c1cn[nH]c1C1CCCN(C(=O)CN2CCOCC2)C1 (stereo not drawn),20.8
24,CN(C)Cc1cnc2n1CCN(C(=O)NCc1ccccc1)CC2,21.6
25,Cn1cc(CN2CCc3nc(-c4ccccn4)nc(O)c3C2)cn1,52.3

row,SMILES,INHIBITION [%]
1,Cc1ccc2c(c1)OC(C)CN2C(=O)CCc1cscn1 (stereo not drawn),9.04
2,CCCN(CC(=O)N(C)C)C(=O)c1ccc(-c2nc(C)cs2)cc1,18.9
3,CC(C)N1CCC(Cc2cncc(-c3cccc(C(=O)O)c3)n2)C1 (stereo not drawn),-62.3
4,COc1ccc(-c2nnsc2C(=O)N2CCC(C(N)=O)CC2)cc1,90.4
5,CC(C)CN1CCS(=O)(=O)[C@@H]2CCN(S(=O)(=O)c3ccccc3)CC[C@@H]21,8.85
6,c1ccc(-n2nnnc2NCc2ccc3c(c2)OCO3)cc1,64.5
7,CC(C)c1ccc(CNC(C)c2ccc(S(=O)(=O)N(C)C)cc2)cc1 (stereo not drawn),52.3
8,CCC(C)(N)c1nc(=O)c(C(C)C)c(C)[nH]1 (stereo not drawn),24.8
9,CCOCC1CN(C(=O)c2cccs2)Cc2cnn(CC3CC3)c21 (stereo not drawn),14.6
10,CC(C)NCc1cccnc1N1CCN(c2ccccn2)CC1,37.7
11,COCC(=O)NCC[C@H]1CC(C)(C)Oc2ccc(OC)cc21,1.11
12,CC(CO)(NCc1noc(Cc2ccccc2)n1)C1CCCCC1 (stereo not drawn),-1.7
13,Cc1ccc(CN(CCCn2ccnc2)Cc2c[nH]cn2)s1,41.5
14,Cc1nn(CCC(=O)N2CCN(Cc3cnn(C)c3C)CC2)c(C)c1Br,43.4
15,COc1ccc(F)c(CN2CCCC(O)(CNCC(C)(C)C)C2=O)c1 (stereo not drawn),71.7
16,COc1ccc(Cl)cc1CN(C)CC(=O)Nc1ccnn1C(C)C1CC1 (stereo not drawn),-75.4
17,CC1(C(=O)N2CCOCC2)CN(Cc2ccccc2F)CCO1 (stereo not drawn),25.6
18,Oc1cc(-c2ccccn2)nc(C2CCN(Cc3ccncc3)CC2)n1,-44.8
19,Cc1[nH]ncc1CCCNC(=O)Nc1ccc(F)cc1,78.2
20,CC(C)OCc1nn(CC2CC2)c2c1CN(Cc1ccco1)CC2,-107
21,Cn1cccc1C(=O)NCc1cn2c(n1)CN(Cc1ccccn1)CC2,-37.6
22,CCCSc1nn(CCCN(C)C)c2nc3sc(C)c(CC)c3c(=O)n12,11.6
23,CN(Cc1cccs1)C(=O)CS(=O)(=O)Cc1ccc(Cl)c(Cl)c1,62.2
